Screening data from PubChem.
TSHR ag – agonists of human thyroid stimulating hormone receptor. hit rate 0.48% among 73,000. HEK293-CNG-TSHR cells (CNG channel as cAMP sensor), membrane potential dye, cAMP. P16473. Potency, µM (doses to about 57.1 µM), usual class: activators; active = well fitted activation curve with a large enough effect in the main read-out, with a control signal flat, not every such curve was filed as active; inconclusive = small, poorly fitted or top-dose-only effect, or a change in a side signal; inactive = no such curve, though single readings can be large or run the other way; reference of the percent scale not stated here;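 note: the control signal comes from parental cells without the receptor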
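HEK 293 cells stably expressing TSHR and a modified CNG channel, with CNG-only parental cells as counterscreen, were preloaded 60 min at room temperature with membrane potential dye containing 100 uM RO 20-1724. Compound exposure was 30 min, and depolarization was read as fluorescence at 590 nm.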
HEK293 cAMP ctrl – parental HEK293 cAMP activation (counter-screen). Potency, µM (titrated, usually from 57.1 µM), hits mostly activators. hit rate 2.5% among 73,000. parental HEK293 CNG cAMP sensor, membrane potential fluorescence; active = well fitted activation curve with a large enough effect; inconclusive = small, poorly fitted or top-dose-only effect; inactive = no such curve, though single readings can be large or run the other way; note: nearly all actives have a fitted effect of over 55% in size
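Counterscreen for endogenous-receptor signalling: CNG-channel HEK 293 cells report cAMP rise by membrane depolarization. After 60 min dye equilibration with 100 uM RO 20-1724, compounds incubated 30 min before bottom-read fluorescence at 590 nm.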
Numbers stand for hits; n = inactive; u = inconclusive; x = not tested or not shown; [ ] = another dose, or the depositor's remark. Most compounds without a hit are left out; they make up all but 2.9% or so of the library.

SMILES	TSHR ag	HEK293 cAMP ctrl
CC(Oc1ccc(-c2ccccc2)cc1)C(=O)N1CCOCC1 (stereo unspecified)	n	n
CC(C)[C@@H]1OC(=O)C=CC=CC=CC=CC=CC[C@@H](O)[C@H](C)[C@@H](O)C[C@H](O)C[C@H](O)C[C@H](O)C[C@H](O)C[C@H](O)C[C@H](O)C=C[C@@H]1C	n[11.4 µM]	n[11.4 µM]
COc1ccc(-c2nnc(SCc3nnc(-c4ccccc4)o3)n2-c2ccccc2)cc1	n[11.4 µM]	n[11.4 µM]
CCOc1cc(CN2CCN(c3cccc(C(F)(F)F)c3)CC2)ccc1O	n	n
COc1ccc(NC(=O)CSc2nnc(-c3ccccc3Cl)n2Cc2ccco2)c(OC)c1	u	20µM
CCC/C=C(\CCC)C(NP(=O)(c1ccccc1)c1ccccc1)c1ccc(-c2ccccc2)cc1 (stereo unspecified)	n	n
CC(C)=CCC/C(C)=C/CO/N=C1/C[C@@H](O)[C@@H](O)[C@@H]2[C@@H]3C(=O)N(C4CCCCC4)C(=O)[C@H]3CC[C@@H]12	n[11.4 µM]	n[11.4 µM]
O=C(SCc1cccc2ccccc12)c1ccc(Cl)cc1	n[11.4 µM]	n[11.4 µM]
COC(=O)c1[nH]c2ccc(C)cc2c1NC(=O)CCN1CCN(Cc2ccc3c(c2)OCO3)CC1	n	n
O=c1c(-c2ccccc2)nc2cnc(N3CCNCC3)nc2n1-c1ccccc1	n	n
C=C1CC[C@@H](O)C/C1=C/C=C1\CCC[C@]2(C)[C@@H]1CC[C@H]2[C@@H](C)/C=C\[C@@H](C)C(C)C	n	n
O=c1c(-c2cccs2)nc2cnc(N3CCNCC3)nc2n1Cc1cccs1	n	n
NCCCCCc1nnc(SCC(=O)Nc2cccc(Cl)c2)o1	15.8µM	n
CCCCOC(=O)CSc1nc2c(cc1C#N)C(=O)CC(C)(C)C2	u	20µM
Cc1cc(C)c2nc(N3CCN(C)CC3)c(C#N)cc2c1	u	12.6µM
CSc1nc(NCc2ccco2)c2c3c(sc2n1)CN(C)CC3	u	25µM
Cc1ccc(-n2ncc3c(=O)[nH]c(SCC(=O)N4CCOCC4)nc32)cc1	n	n
COCCn1c(=O)c(-c2cccc(C#N)c2)nc2cnc(OCc3ccccc3)nc21	n	n
CN(C)C(=O)Cn1c(SCC(=O)NC2CCCCC2)nc2ccccc21	n	n
CCC(C)N(C(=O)Cn1nnc2ccccc21)C(C(=O)NCc1ccco1)c1cccc(OC)c1 (stereo unspecified)	u	16µM
CCc1nnc(N2CCN(c3ncnc4c3oc3ccccc34)CC2)s1	n	n
Cc1ccc(S(=O)(=O)N2CCN(C(=O)N(C)C)CC2)cc1C	x	n
CNc1ncnc2ccc(-c3ccccc3OC)cc12	n	n
C=C(C)COc1ccc2c(c1)CCC1C2CC[C@]2(C)C(=O)/C(=N/O)CC12 (stereo partly specified)	n[11.4 µM]	n[11.4 µM]
COCCNC(=O)C(c1cccc(OC)c1)N(C(=O)Cn1nnc2ccccc21)c1cccnc1 (stereo unspecified)	n	n
SMILES	TSHR ag	HEK293 cAMP ctrl
Cc1ccc(-n2ncc3c(=O)n(Cc4ccccn4)cnc32)cc1C	n	n
O=C(CSc1nnc(-c2ccc(O)cc2)n1Cc1ccco1)N1CCc2ccccc2C1	n	n
Cc1cc(C(C)(C)C)cc(CNC2CCCCC2)c1O	n[11.4 µM]	n[11.4 µM]
O=C(O)[C@@H]1[C@H](C(=O)O)[C@H]2C(=O)C=C[C@H]1N2Cc1ccccc1	n[11.4 µM]	n[11.4 µM]
CCn1c(SCC#N)nc2c(c1=O)C1(CCCC1)Cc1ccccc1-2	u	25.1µM
Cn1c(=O)c(-c2ccccc2)nc2cncnc21	u	4µM
COC(=O)[C@@H]1[C@@H](O)[C@]2(O)c3ccccc3O[C@]2(c2ccccc2)[C@H]1c1ccccc1	n[11.4 µM]	n[11.4 µM]
Cc1cc(C)cc(N(CC(=O)O)S(=O)(=O)c2cccnc2)c1	n	n
NCCNc1cccc2ccccc12	u	n
CC(C#N)Sc1ncnc2sc3c(c12)CCC3 (stereo unspecified)	u	25µM
CCOC(=O)CSc1nc2ccccc2c(=O)n1CC1CCCO1 (stereo unspecified)	u	16µM
Cc1cc(C)c2nc(N3CCCN(C(=O)c4cnccn4)CC3)c(C#N)cc2c1	x	n
CC(=O)NCCNc1ncncc1-c1ccc(N(C)C)cc1	n	n
N#CC1=C(N)OC2=C(CCC/C2=C/c2ccoc2)C1c1ccoc1 (stereo unspecified)	25µM	n
CCC(O)OC(O)CC (stereo unspecified)	u	n
CC1Cn2c(nnc2-c2cccc(Cl)c2)S1 (stereo unspecified)	n	n
NNC(=O)[C@@H](O)[C@H](O)[C@H](O)CO	n[11.4 µM]	n[11.4 µM]
CC(=O)OCC1OC(C#Cc2ccc(F)cc2F)C=CC1OC(C)=O (stereo unspecified)	x	n[11.4 µM]
Cc1nnc(SCc2nnc(-c3ccc(Cl)cc3)o2)n1-c1ccccc1	n[11.4 µM]	n
CC1Cn2c(nnc2-c2ccc(F)cc2)S1 (stereo unspecified)	u	3.98µM
Cn1c(-c2ccc(Br)o2)nc2cc(Br)ccc21	u	15.8µM
CS[C@]12C(=O)C[C@]3(C)[C@@H](CC[C@@]3(O)C(=O)CO)[C@@H]1CCC1=CC(=O)CC[C@]12C	n[11.4 µM]	n[11.4 µM]
OC[C@@H]1O[C@@H](n2cnc3c(SCc4ccccc4)ncnc32)[C@@H](O)[C@H]1O	n[11.4 µM]	n[11.4 µM]
